Assay results as given in PubChem BioAssay (NCATS).
Results filed as inconclusive are left out. Where a call stands in place of a potency, no number is given. Calls of active or inactive are those of the source. Calls come from the whole dose curve; as a rule, active = well fitted inhibition curve with a large enough effect; inconclusive = small, poorly fitted or top-dose-only effect; inactive = flat fitted curve, though single readings scatter.

tested on: MCC-26; experiment: qHTS assay to identify novel small-molecules to repurpose for Merkel cell carcinoma treatment (AID 1296009); conditions: MCC and control cell lines, CellTiter-Glo viability, 72 h; series mostly up to 46 µM; note: nearly all actives have a fitted effect of over 60% in size
From the text: MCC is a rare and aggressive neuroendocrine skin cancer with limited treatment options. Approximately 80% of MCCs have the Merkel cell polyomavirus (MCPyV) DNA integrated into the host genome (virus-positive: VP-MCC) and viral oncogenes drive oncogenesis. The remaining MCCs are virus-negative (VN-MCC) and are caused by UV mutagenesis. To identify novel treatments for VP-MCC and/or VN-MCC we screened three VP-MCC cell lines (WAGA, MKL-1, MKL-2), three VN-MCC cell lines (MCC-13, MCC-26, UISO), and four immortalized, non-transformed control cell lines (HaCaT, HEK293T, CRL7250, NIH-3T3) against ~2,400 compounds in the NCGC Pharmaceutical Collection (NPC) and ~1,900 compounds in the Mechanism Interrogation PlatE (MiPE). Using cell viability as a readout (CellTiter-Glo assay) we found both overlapping and distinct drugs that can be repurposed for the treatment of VP-MCC and VN-MCC.
A high-throughput screen was conducted in 1536-well white flat bottom plates (Corning) on a Kalypsys robotic system. Cell lines WAGA, MKL-1, MKL-2, MCC-13, MCC-26, UISO, HaCaT, HEK293T, CRL7250, and NIH-3T3 were screened against 2 small molecule annotated drug libraries NPC and MIPE in dose response (8 and 11 pt. respectively) measuring cell viability after 72 hours of incubation. […] A 1,536 pintool (Kalypsys) was used to transfer 23 nL of compound in DMSO to the 1,536-well assay plates. After 72 hr incubation at 37 degree celsius, 2.5 uL of CellTiter-Glo (Promega) was dispensed into each well using a BiorapTR. Plates were incubated at room temperature for 10 min, transferred to a ViewLux (PerkinElmer) and the luminescence was recorded using an exposure time of 2 seconds. Relative luminescence units (RLUs) were normalized to in-plate controls (no cells as a positive (cytotoxicity) control, DMSO as negative control) and the normalized data was processed using NCATS in-house software.
Potency is the fitted concentration of half-maximal effect.

Compound | Potency
CC=C(C(=CC)c1ccc(O)cc1)c1ccc(O)cc1 | inactive
COc1ccc(-c2cc(=O)c3c(O)cc(O[C@@H]4O[C@H](CO[C@@H]5O[C@@H](C)[C@H](O)[C@@H](O)[C@@H]5O)[C@@H](O)[C@H](O)[C@@H]4O)cc3o2)cc1O | inactive
CO[C@H]1/C=C\O[C@@]2(C)Oc3c(C)c(O)c4c(O)c(c5c(nc6cc(C)ccn65)c4c3C2=O)NC(=O)C(C)=CC=C[C@H](C)[C@H](O)[C@@H](C)[C@@H](O)[C@@H](C)[C@H](OC(C)=O)[C@H]1C | inactive
Cc1cnc(CNC(=O)c2c(=O)c3ccc(N4CCCN(C)CC4)nc3n3c2sc2ccccc23)cn1 | inactive
CNc1nc(Nc2ccc(C(=O)N3CCOCC3)cc2OC)ncc1Cl | inactive
COC1CCC(C(=O)c2ccc3nc4c(cc3c2)CCCO4)CC1 (stereo not given) | inactive
CC(C)n1c(C=C[C@H](O)C[C@H](O)CC(=O)O)c(-c2ccc(F)cc2)c2ccccc21 | 20.9 µM (active)
CN(C)c1ccc(-c2nc3ncc(Cl)c(N4CCN(CC(=O)Nc5nccs5)CC4)c3[nH]2)cc1 | inactive
CCNC(=O)CCCC=CC[C@@H]1[C@H](C=CC(O)CCc2ccccc2)[C@@H](O)C[C@@H]1O (stereo not given in full) | inactive
C[C@@]1(c2cc(-c3cncnc3)c(F)cc2F)CCSC(N)=N1 | inactive
C[C@]12CC[C@@H]3c4ccc(O)cc4CC[C@H]3[C@H]1[C@@H](O)[C@@H](O)[C@H]2O | inactive
N=C1SC(=Cc2ccc(-c3ccc4c(c3)C(=O)NC4=O)o2)C(=O)N1c1ccc(Br)cc1 | inactive
Cc1ccc(S(=O)(=O)OCC(=O)Nc2ccc(C(=O)O)c(O)c2)cc1 | inactive
Oc1cc(O)cc(C=Cc2ccc(O)c(O)c2)c1 | inactive
Cc1cc(C(C)Nc2ccccc2)c2nc(N3CCOCC3)cc(=O)n2c1 (stereo not given) | inactive
NS(=O)(=O)c1cc(Cl)c(Cl)c(S(N)(=O)=O)c1 | inactive
C[C@@H]1CC=CC=CC=CC=C[C@@H](O[C@@H]2O[C@H](C)[C@@H](O)[C@H](N)[C@H]2O)C[C@@H]2O[C@](O)(C[C@@H](O)C[C@@H]3O[C@@H]3C=CC(=O)O1)C[C@H](O)[C@@H]2C(=O)O | inactive
COc1nccc(-c2c(-c3ccc(F)cc3)ncn2C2CCC(O)CC2)n1 (stereo not given) | inactive
CN(C)S(=O)(=O)c1ccc2c(c1)C(=Cc1cc3c([nH]1)CCCC3)C(=O)N2 | inactive
CN(C)CCOc1ccc(C(=C(CCCl)c2ccccc2)c2ccccc2)cc1 | inactive

Compound | Potency
COc1ccnc(CS(=O)c2nc3ccc(OC(F)F)cc3[nH]2)c1OC (stereo not given) | inactive
Cc1cnc(-c2cc(N3CCN(C(=O)CCS(C)(=O)=O)CC3)ncc2Cl)c(C)c1 | inactive
CCC=CC[C@H]1C(=O)CC[C@@H]1CC(=O)OC | inactive
N#CC(c1ccc(Cl)cc1)c1c(Cl)cc(-n2ncc(=O)[nH]c2=O)cc1Cl (stereo not given) | inactive
Nc1ncnc2c1ncn2[C@@H]1O[C@H](CO)[C@@H](O)[C@@H]1O | inactive
CN1[C@H]2CC[C@H]1CC(OC(=O)c1c[nH]c3ccccc13)C2 (stereo not given in full) | inactive
COc1ccc2cc1Oc1ccc(cc1)C[C@H]1c3cc(c(OC)cc3CCN1C)Oc1c(OC)c(OC)cc3c1[C@H](C2)N(C)CC3 | inactive
COc1nc(C)cnc1NS(=O)(=O)c1cccnc1-c1ccc(-c2nnco2)cc1 | inactive
Nc1nc(Cl)nc2c1ncn2[C@@H]1O[C@H](CO)[C@@H](O)[C@H]1F | 0.59 µM (active)
COc1cc2ncnc(Nc3cc(Br)c(O)c(Br)c3)c2cc1OC | inactive
C[C@@H](O[C@H]1OCCN(Cc2n[nH]c(=O)[nH]2)[C@@H]1c1ccc(F)cc1)c1cc(C(F)(F)F)cc(C(F)(F)F)c1 | inactive
c1cc(OCCN2CCCCC2)cc(-c2n[nH]c3ccc(-c4ncn[nH]4)cc23)c1 | inactive
c1ccc(-c2oc3ncnc(NC[C@@H]4CCCO4)c3c2-c2ccccc2)cc1 | inactive
O=C(Nc1ccc(OC(F)(F)F)cc1)c1sccc1NCc1ccnc2ccccc12 | inactive
C=CCc1cccc(C=NNC(=O)CN2CCN(Cc3ccccc3)CC2)c1O | inactive
CCn1c(-c2nonc2N)nc2cncc(CNC3CCNCC3)c21 | inactive
CCCCCCCCCCCCCCCC(=O)O[C@H]1[C@@H](O)[C@@H](O)[C@@H]([C@H](NC(=O)[C@@H]2C[C@@H](CCC)CN2C)[C@H](C)Cl)O[C@@H]1SC | inactive
Cc1csc(-c2nnc(Nc3ccc(Oc4ncccc4-c4ccnc(N)n4)cc3)c3ccccc23)c1 | inactive
C[C@H]1[C@H](O)O[C@@H]2O[C@@]3(C)CC[C@@H]4[C@H](C)CC[C@@H]1[C@@]24OO3 | inactive
O=C(Nc1cccc(Cl)c1)Nc1ncc(CCNc2ncnc3ccsc23)s1 | inactive
